Laboratory results taken from PubChem BioAssay AID1159580 (chemical genetic matrix, 2015).
“And” between values parts separate entries of the source, which are not always exact repeats. Equal values may be shown once. About 2,000 (36%) of roughly 5,500 compounds were called active. Not shown: some 18% with an inconclusive outcome. No stated cut-off is given here; in the data, active means normalized growth mostly below about 0.91 (no sharp cut-off); inconclusive means no clear call, values can overlap the other calls; inactive means mostly above about 0.92. Some of the results follow.

Experiment: chemical genetic growth profiling, strain panel (AID 1159580);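 further: tested at 20 µM; growth read once vehicle control cultures reached saturation at 30 °C; 1 = growth at the plate median or of vehicle wells; lower values mean less growth of the strain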
Conditions: S. cerevisiae deletion strains, growth OD

Measured: normalized growth

CC(C)[C@@H]1CC[C@@H](C)CC1=O
inactive: locus YAL013W, strain DEP1, hits give low values 1.01 | locus YAL021C, strain ccr4, hits give low values 0.945 | locus YAL026C, strain drs2, hits give low values 1.01 | locus YAL030W, strain snc1, hits give low values 0.998 | locus YBL061C, strain skt5, hits give low values 0.993 | locus YBR009C, strain hhf1, hits give low values 0.981 | locus YBR021W, strain FUR4, hits give low values 0.98 | locus YBR023C, strain chs3, hits give low values 0.993 | locus YBR171W, strain sec66, hits give low values 0.986 | locus YBR229C, strain ROT2, hits give low values 1.01 | locus YBR231C, strain swc5, hits give low values 0.988 | locus YBR279W, strain paf1, hits give low values 0.994 | locus YCL011C, strain gbp2, hits give low values 0.967 | locus YCL016C, strain dcc1, hits give low values 0.978 | locus YCL029C, strain bik1, hits give low values 1.01 | locus YCL061C, strain MRC1, hits give low values 0.997 | locus YCL069W, strain vba3, hits give low values 0.99 | locus YCR088W, strain abp1, hits give low values 0.997 | locus YDL005C, strain med2, hits give low values 0.998 | locus YDL035C, strain GPR1, hits give low values 1.02 | locus YDL040C, strain nat1, hits give low values 1 | locus YDL074C, strain BRE1, hits give low values 1.02 | locus YDL101C, strain DUN1, hits give low values 1.02 | locus YDL134C, strain PPH21, hits give low values 1.02 | locus YDL185W, strain tfp1, hits give low values 1.01 | locus YDL192W, strain arf1, hits give low values 1.02 | locus YDR001C, strain nth1, hits give low values 1.01 | locus YDR069C, strain doa4, hits give low values 1.01 | locus YDR101C, strain arx1, hits give low values 1.01 | locus YDR137W, strain rgp1, hits give low values 1 | locus YDR150W, strain NUM1, hits give low values 1.02 | locus YDR159W, strain sac3, hits give low values 0.996 | locus YDR162C, strain NBP2, hits give low values 1.04 | locus YDR195W, strain ref2 0.976 | locus YDR297W, strain sur2, hits give low values 0.987 | locus YDR318W, strain mcm21, hits give low values 0.998 | locus YDR334W, strain swr1, hits give low values 0.993 | locus YDR335W, strain msn5, hits give low values 0.987 | locus YDR388W, hits give low values 1 | locus YDR392W, strain spt3, hits give low values 0.963 | locus YDR502C, strain sam2, hits give low values 1.01 | locus YEL003W, strain gim4, hits give low values 0.995 | locus YEL037C, strain rad23, hits give low values 0.982 | locus YEL061C, strain CIN8 (second series), hits give low values 0.989 | locus YEL061C, strain CIN8, hits give low values 1 | locus YER015W, strain faa2, hits give low values 0.984 | locus YER016W, strain bim1, hits give low values 0.991 | locus YER110C, hits give low values 1.01 | locus YER111C, strain swi4, hits give low values 1 | locus YER155C, strain BEM2 (second series), hits give low values 0.99 | locus YER155C, strain BEM2, hits give low values 0.998 | locus YER167W, strain BCK2, hits give low values 1.02 | locus YFR010W, strain ubp6, hits give low values 0.996 | locus YGL078C, strain dbp3, hits give low values 1 | locus YGL086W, strain mad1, hits give low values 1.01 | locus YGL167C, strain pmr1, hits give low values 0.992 | locus YGL173C, strain kem1, hits give low values 0.999 | locus YGL227W, strain vid30, hits give low values 1 | locus YGL240W, strain doc1, hits give low values 1 | locus YGL248W, strain PDE1, hits give low values 1.02 | locus YGL253W, strain hxk2, hits give low values 0.992 | locus YGR078C, strain PAC10, hits give low values 1.02 | locus YGR135W, strain pre9, hits give low values 1.01 | locus YGR229C, strain SMI1, hits give low values 1.05 | locus YGR252W, strain gcn5, hits give low values 1.03 | locus YHR013C, strain ard1, hits give low values 0.979 | locus YHR027C, strain rpn1, hits give low values 1 | locus YHR030C, strain SLT2, hits give low values 1.01 and 0.977 | locus YHR079C, strain IRE1 (second series), hits give low values 0.995 | locus YHR079C, strain IRE1, hits give low values 0.976 | locus YHR094C, strain hxt1, hits give low values 1.02 | locus YHR129C, strain ARP1, hits give low values 1.01 | locus YHR142W, strain chs7, hits give low values 0.968 | locus YHR200W, strain rpn10, hits give low values 1.01 | locus YIL066C, strain RNR3, hits give low values 1.04 | locus YIL073C, strain SPO22, hits give low values 1.06 | locus YIL125W, strain kgd1, hits give low values 1.02 | locus YIR030C, strain dcg1, hits give low values 1.01 | locus YJL092W, strain hpr5, hits give low values 0.989 | locus YJL095W, strain BCK1 (second series), hits give low values 0.978 | locus YJL095W, strain BCK1, hits give low values 1.06 and 0.982 | locus YJL115W, strain asf1, hits give low values 0.991 | locus YJL129C, strain trk1, hits give low values 1.01 | locus YJL134W, strain LCB3, hits give low values 1.01 | locus YJL154C, strain vps35, hits give low values 0.989 | locus YJL164C, strain tpk1, hits give low values 0.961 | locus YJL166W, strain qcr8, hits give low values 0.995 | locus YJL168C, strain set2, hits give low values 0.996 | locus YJL187C, strain SWE1 (second series), hits give low values 1.03 | locus YJL187C, strain SWE1, hits give low values 0.99 | locus YJR043C, strain POL32, hits give low values 1.02
